Measurements taken from PubChem BioAssay.
Calls of active or inactive are those of the source.

Key:
[1] = tested on: Plasmodium falciparum Sir2 (PF13_0152, Sir2A); assay: pfSir2 binders on small-molecule microarrays, primary screen, biochemical, small-molecule microarray, 635 nm fluorescence (AID 1098); conditions: small-molecule microarray binding, fluorescence 635 nm; higher = more signal;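 further: score merges spot fluorescence intensity with its signal-to-noise ratio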
[2] = small-molecule microarray binders of probe aDKK1, primary screen, biochemical, biotinylated probe, 635/667 nm fluorescence (AID 1099); conditions: higher = more signal;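 further: score merges 667nm spot fluorescence with signal to noise across triplicate slides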
[3] = small-molecule microarray binders of probe aCHRDL2, primary screen, biochemical, biotinylated probe, 635/667 nm fluorescence (AID 1100); conditions: higher = more signal
[4] = splicing luciferase reporter signal modulators, primary screen, spliceosome inhibition project, cell-based, HEK293, splice +/- reporter (AID 1101); conditions: luminescence, 24 h, higher = more signal, called active from +8 up or from −8 down;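 further: HEK293 cells carrying a splicing-competent luciferase reporter gene; test concentration not given here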
[5] = target: Fibroblast growth factor 10 (Homo sapiens) (UniProt O15520); assay: FGF10 binders on small-molecule microarrays, primary screen, biochemical, small-molecule microarray, 635 nm fluorescence (AID 1102); conditions: FGF10 binding, fluorescence 635 nm, higher = more signal
[6] = tested on: glycogen synthase kinase-3 (GSK3A per assay name; protocol says GSK3B); assay: GSK3 binders on small-molecule microarrays, primary screen, biochemical, small-molecule microarray, 635 nm fluorescence, GSK3A (AID 1103); conditions: small-molecule microarray binding, fluorescence 635 nm; higher = more signal; further: the record names both GSK3A and GSK3B
[7] = target: Epidermal growth factor receptor (Homo sapiens) (UniProt P00533); assay: EGFR binders on small-molecule microarrays, primary screen, biochemical, small-molecule microarray, 635 nm fluorescence (AID 1104); conditions: EGFR binding, higher = more signal;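 further: score merges 667 nm emission intensity with spot signal to noise over triplicate slides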
[8] = target: Follistatin-related protein 3 (Homo sapiens) (UniProt O95633); assay: FSTL3 binders on small-molecule microarrays, primary screen, biochemical, small-molecule microarray, 635 nm fluorescence (AID 1105); conditions: FSTL3 binding, higher = more signal;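 further: score merges emission near 667 nm and signal to noise per printed spot across three slides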
[9] = target: Dickkopf-related protein 1 (Homo sapiens) (UniProt O94907); assay: DKK1 binders on small-molecule microarrays, primary screen, biochemical, small-molecule microarray, 635 nm fluorescence scan (AID 1106); conditions: DKK1 binding, higher = more signal;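 further: score merges emission near 667 nm with signal to noise over three replicate slides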
[10] = tested on: Inhibin beta A chain (activin A); assay: INHBA (activin A) binders on microarrays, primary screen, biochemical, small-molecule microarray, 635 nm fluorescence scan (AID 1107); conditions: small-molecule microarray binding, higher = more signal;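 further: mouse activin A protein probed at 4.33 µg/mL on printed slides; score merges bound-protein fluorescence near 667 nm with spot signal-to-noise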
[11] = tested on: Human papillomavirus type 1a protein E7 (residues 44-93); assay: HPV1a E7 fragment binders on microarrays, primary screen, biochemical, small-molecule microarray, residues 44-93, 635 nm fluorescence (AID 1108); conditions: small-molecule microarray binding, fluorescence 635 nm; higher = more signal;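 further: E7 fragment applied at 1 µg/mL in TBST for 1 h at 4 C; score combines spot fluorescence with its signal to noise ratio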
[12] = modulators of HCV replicon luciferase signal, primary screen, HCV replication inhibitor project, Huh7 cells, luciferase reporter (AID 1109); conditions: 48 h, higher = more signal;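 further: huh7 hepatoma cells harbouring a luciferase neomycin HCV replicon reporter; luciferase luminescence as measure of HCV replicon replication; test concentration not given here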
[13] = target: Left-right determination factor 2 (Homo sapiens) (UniProt O00292); assay: LEFTY2 binders on small-molecule microarrays, primary screen, biochemical, small-molecule microarray, 635 nm fluorescence scan (AID 1110); conditions: LEFTY2 binding, higher = more signal
[14] = target: Calmodulin-1 (Homo sapiens) (UniProt P0DP23); assay: CALM1 binders on microarrays, EGTA buffer, profiling panel, biochemical, small-molecule microarray, Cy5-labelled CALM1 (AID 1111); conditions: Cy5-CALM1 binding fluorescence, higher = more signal;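 further: labelled calmodulin applied in Tris saline Tween buffer holding calcium plus EGTA and DTT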
[15] = target: Calmodulin-1 (Homo sapiens) (UniProt P0DP23); assay: calcium-bound CALM1 binders on microarrays, profiling panel, artefact control for SMM control-protein annotation, biochemical, small-molecule microarray, Cy5-labelled CALM1, plus calcium (AID 1112); conditions: Cy5-CALM1 binding fluorescence, higher = more signal;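 further: score merges spot fluorescence with signal to noise from triplicate slides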
[16] = small-molecule microarray binders of probe aWnt5a, primary screen, biochemical, biotinylated probe, 635/667 nm fluorescence (AID 1113); conditions: higher = more signal;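 further: score merges 667 nm fluorescence intensity with signal-to-noise per printed feature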
[17] = small-molecule microarray binders of probe aShh, primary screen, biochemical, biotinylated probe, 635/667 nm fluorescence (AID 1114); conditions: higher = more signal;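 further: probe is biotin-labelled aShh protein from a stem cell growth factor screen; measures binding of labelled protein to compounds printed on the slide; score merges feature fluorescence at 667 nm with signal-to-noise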
[18] = small-molecule microarray binders of probe aNog, primary screen, biochemical, biotinylated probe, 635/667 nm fluorescence (AID 1115); conditions: higher = more signal;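 further: probe is biotinylated aNog protein used at 0.15 µg/mL for 1 h at 4 C; z-score combines 667 nm fluorescence of each spot with its signal to noise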
[19] = target: Torsin-1A-interacting protein 1 (Homo sapiens) (UniProt Q5JTV8); assay: LAP1 binders from COS7 cell lysate, primary screen, small-molecule microarray, 635/667 nm fluorescence (AID 1116); conditions: COS7-hLAP1 lysate binding, 635 nm fluorescence, higher = more signal
[20] = target: Alpha-bungarotoxin (Bungarus multicinctus) (UniProt P60615); assay: alpha-bungarotoxin binders on microarray, profiling panel, artefact control for SMM control protein annotation, biochemical, small-molecule microarray, Alexa647 label, 635/667 nm fluorescence (AID 1117); conditions: alpha-BTX-A647 binding fluorescence, higher = more signal
Sequence of Alpha-bungarotoxin (Bungarus multicinctus) (P60615 whole entry, looked up): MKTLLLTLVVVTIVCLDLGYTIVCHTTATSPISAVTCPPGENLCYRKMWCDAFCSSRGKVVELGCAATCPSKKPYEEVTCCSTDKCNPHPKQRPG

Sequence of Torsin-1A-interacting protein 1 (Homo sapiens) (Q5JTV8 whole entry, looked up): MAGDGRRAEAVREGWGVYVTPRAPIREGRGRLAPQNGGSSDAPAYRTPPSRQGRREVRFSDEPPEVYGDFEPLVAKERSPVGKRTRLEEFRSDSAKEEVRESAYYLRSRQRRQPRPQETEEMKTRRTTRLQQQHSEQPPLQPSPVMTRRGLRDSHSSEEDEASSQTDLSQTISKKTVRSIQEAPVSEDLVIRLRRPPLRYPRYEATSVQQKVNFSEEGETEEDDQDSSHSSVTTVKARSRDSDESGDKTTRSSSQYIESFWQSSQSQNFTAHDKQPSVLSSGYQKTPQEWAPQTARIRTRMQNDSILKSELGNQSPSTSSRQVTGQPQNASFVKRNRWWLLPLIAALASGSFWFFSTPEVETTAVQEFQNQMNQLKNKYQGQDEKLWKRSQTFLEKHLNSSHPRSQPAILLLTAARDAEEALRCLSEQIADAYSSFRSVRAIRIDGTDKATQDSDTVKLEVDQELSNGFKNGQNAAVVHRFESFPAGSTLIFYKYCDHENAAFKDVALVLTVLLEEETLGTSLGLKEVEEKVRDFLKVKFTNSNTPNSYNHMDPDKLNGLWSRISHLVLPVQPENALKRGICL
Sequence of Fibroblast growth factor 10 (Homo sapiens) (O15520 whole entry, looked up): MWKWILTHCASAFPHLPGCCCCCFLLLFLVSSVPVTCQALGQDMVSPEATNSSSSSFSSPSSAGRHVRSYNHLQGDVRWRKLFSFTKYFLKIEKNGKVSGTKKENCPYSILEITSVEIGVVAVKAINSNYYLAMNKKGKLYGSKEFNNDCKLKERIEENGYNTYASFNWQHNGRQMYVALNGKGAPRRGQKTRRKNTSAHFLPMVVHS
Sequence of Epidermal growth factor receptor (Homo sapiens) (P00533 whole entry, looked up): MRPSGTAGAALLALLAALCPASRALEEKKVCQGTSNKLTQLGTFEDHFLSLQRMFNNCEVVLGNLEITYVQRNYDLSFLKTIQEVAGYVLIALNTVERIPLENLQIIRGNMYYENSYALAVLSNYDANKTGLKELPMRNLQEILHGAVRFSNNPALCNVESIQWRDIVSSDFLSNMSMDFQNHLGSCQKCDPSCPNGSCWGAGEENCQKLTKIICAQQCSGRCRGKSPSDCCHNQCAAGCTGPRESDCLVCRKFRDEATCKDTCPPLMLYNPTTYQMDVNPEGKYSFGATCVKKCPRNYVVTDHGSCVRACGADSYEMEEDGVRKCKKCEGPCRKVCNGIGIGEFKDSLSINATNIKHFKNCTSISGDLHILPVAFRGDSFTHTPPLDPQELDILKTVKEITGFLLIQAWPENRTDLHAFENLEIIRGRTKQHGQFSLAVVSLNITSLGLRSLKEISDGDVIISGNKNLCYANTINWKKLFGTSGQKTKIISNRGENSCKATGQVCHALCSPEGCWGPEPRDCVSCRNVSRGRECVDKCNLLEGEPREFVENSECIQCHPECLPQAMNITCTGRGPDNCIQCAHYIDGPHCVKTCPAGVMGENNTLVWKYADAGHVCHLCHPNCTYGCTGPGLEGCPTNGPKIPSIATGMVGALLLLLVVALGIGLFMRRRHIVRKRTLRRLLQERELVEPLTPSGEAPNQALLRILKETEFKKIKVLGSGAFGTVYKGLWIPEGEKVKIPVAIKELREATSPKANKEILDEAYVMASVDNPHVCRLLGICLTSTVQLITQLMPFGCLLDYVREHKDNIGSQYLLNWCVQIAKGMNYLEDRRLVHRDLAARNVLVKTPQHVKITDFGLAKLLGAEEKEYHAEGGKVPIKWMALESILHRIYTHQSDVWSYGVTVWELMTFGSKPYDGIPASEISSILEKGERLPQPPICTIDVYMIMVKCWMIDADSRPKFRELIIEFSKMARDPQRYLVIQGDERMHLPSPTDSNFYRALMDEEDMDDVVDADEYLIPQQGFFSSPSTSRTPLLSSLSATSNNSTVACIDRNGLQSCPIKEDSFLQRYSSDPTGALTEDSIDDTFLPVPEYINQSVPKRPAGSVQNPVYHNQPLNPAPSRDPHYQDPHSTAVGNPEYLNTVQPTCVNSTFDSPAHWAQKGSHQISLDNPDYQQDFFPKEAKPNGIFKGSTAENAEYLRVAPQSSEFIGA
Sequence of Follistatin-related protein 3 (Homo sapiens) (O95633 whole entry, looked up): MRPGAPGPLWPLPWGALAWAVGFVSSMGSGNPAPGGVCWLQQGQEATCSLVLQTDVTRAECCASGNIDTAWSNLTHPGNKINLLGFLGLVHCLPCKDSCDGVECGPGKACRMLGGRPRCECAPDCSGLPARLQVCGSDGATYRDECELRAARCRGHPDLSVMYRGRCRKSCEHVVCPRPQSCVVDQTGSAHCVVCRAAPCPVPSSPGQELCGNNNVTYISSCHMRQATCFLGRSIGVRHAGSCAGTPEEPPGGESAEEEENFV
Sequence of Left-right determination factor 2 (Homo sapiens) (O00292 whole entry, looked up): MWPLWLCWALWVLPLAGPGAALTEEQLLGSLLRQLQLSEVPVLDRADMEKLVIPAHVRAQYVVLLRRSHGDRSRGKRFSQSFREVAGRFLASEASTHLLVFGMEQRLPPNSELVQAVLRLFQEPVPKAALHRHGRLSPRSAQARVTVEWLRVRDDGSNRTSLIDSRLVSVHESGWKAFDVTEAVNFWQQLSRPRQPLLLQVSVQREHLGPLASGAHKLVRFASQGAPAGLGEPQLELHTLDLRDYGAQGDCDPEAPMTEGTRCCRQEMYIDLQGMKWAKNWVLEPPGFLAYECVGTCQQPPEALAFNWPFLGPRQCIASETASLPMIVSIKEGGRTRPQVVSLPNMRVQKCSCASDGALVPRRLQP
Sequence of Dickkopf-related protein 1 (Homo sapiens) (O94907 whole entry, looked up): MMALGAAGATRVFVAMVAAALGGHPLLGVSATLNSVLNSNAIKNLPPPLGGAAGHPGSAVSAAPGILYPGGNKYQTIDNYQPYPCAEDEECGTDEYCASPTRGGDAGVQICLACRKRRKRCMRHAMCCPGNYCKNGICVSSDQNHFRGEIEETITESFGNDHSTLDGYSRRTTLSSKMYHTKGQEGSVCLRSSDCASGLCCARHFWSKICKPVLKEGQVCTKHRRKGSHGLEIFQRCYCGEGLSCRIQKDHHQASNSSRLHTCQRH

O=C1C[C@]2(c3ccc([N+](=O)[O-])cc3)C(=O)N(CC(F)(F)F)c3cc(CO)ccc3[C@H]2N1C1CCCCC1
composite z-score [1]: -0.535 | composite z-score [2]: 0.246 | composite z-score [3]: 0.564 | z-score [4]: 0.465 (inactive) | composite z-score [5]: -0.431 | composite z-score [6]: -0.161 | composite z-score [7]: -1.1 | composite z-score [8]: -0.883 | composite z-score [9]: -0.906 | composite z-score [10]: 0.23 | composite z-score [11]: -0.83 | z-score [12]: 0.909 | composite z-score [13]: -1.34 | composite z-score [14]: -0.74 | composite z-score [15]: -0.624 | composite z-score [16]: -0.103 | composite z-score [17]: -0.221 | composite z-score [18]: -0.495 | composite z-score [19]: -0.555 | composite z-score [20]: -0.605

COCCOC(=O)N1C(=O)[C@@]2(c3cc(C#CC4(O)CCCCCC4)ccc31)[C@H](c1ccc(OCCO)cc1)N1[C@H](c3ccccc3)[C@H](c3ccccc3)OC(=O)[C@H]1[C@@H]2C(=O)N1CCN(c2ncccn2)CC1
composite z-score [1]: 1 | composite z-score [2]: -0.165 | composite z-score [3]: 0.107 | z-score [4]: -0.201 (inactive) | composite z-score [5]: 1.11 | composite z-score [6]: 1.28 | composite z-score [7]: 0.334 | composite z-score [8]: 1.06 | composite z-score [9]: 0.48 | composite z-score [10]: 0.0414 | composite z-score [11]: 1.43 | z-score [12]: -1.77 | composite z-score [13]: 0.419 | composite z-score [14]: 0.795 | composite z-score [15]: 0.124 | composite z-score [16]: 0.0044 | composite z-score [17]: -0.147 | composite z-score [18]: 0.106 | composite z-score [19]: 0.667 | composite z-score [20]: 1.19

CN1C=C(C(=O)OCCS(C)(=O)=O)C(C(=O)OCCS(C)(=O)=O)=CC(c2ccc(CO)cc2)=CC1C1CC1 (stereo not given)
composite z-score [1]: 0.666 | composite z-score [2]: -0.0901 | composite z-score [3]: 0.166 | z-score [4]: 0.456 (inactive) | composite z-score [5]: 0.16 | composite z-score [6]: -0.0888 | composite z-score [7]: 0.353 | composite z-score [8]: -0.0857 | composite z-score [9]: 0.0847 | composite z-score [10]: 0.99 | composite z-score [11]: -0.0095 | z-score [12]: -0.595 | composite z-score [13]: 0.328 | composite z-score [14]: 0.405 | composite z-score [15]: -0.306 | composite z-score [16]: -0.105 | composite z-score [17]: -0.0681 | composite z-score [18]: 0.366 | composite z-score [19]: 1.83 | composite z-score [20]: 0.274

COCCOC(=O)N1C(=O)[C@@]2(c3cc(C#Cc4ccc(OC)cc4)ccc31)[C@H](c1ccccc1OCCO)N1[C@H](c3ccccc3)[C@H](c3ccccc3)OC(=O)[C@H]1[C@@H]2C(=O)NC[C@H](O)c1ccccc1
composite z-score [1]: 1.23 | composite z-score [2]: 0.201 | composite z-score [3]: 0.145 | z-score [4]: -0.352 (inactive) | composite z-score [5]: 1.14 | composite z-score [6]: 0.748 | composite z-score [7]: 0.544 | composite z-score [8]: 1.43 | composite z-score [9]: 0.696 | composite z-score [10]: 0.53 | composite z-score [11]: 1.44 | z-score [12]: -2.03 | composite z-score [13]: 0.46 | composite z-score [14]: 1.03 | composite z-score [15]: 0.427 | composite z-score [16]: -0.0445 | composite z-score [17]: 0.0469 | composite z-score [18]: 0.407 | composite z-score [19]: 0.819 | composite z-score [20]: 1.86

COc1ccc(C(O)C2C=CC3C(=O)N(Cc4ccccc4)C(=O)C3N2n2cnnc2)cc1OCc1ccccc1 (stereo not given)
composite z-score [1]: 0.504 | composite z-score [2]: -0.0756 | composite z-score [3]: 0.432 | z-score [4]: -1.91 (inactive) | composite z-score [5]: -0.245 | composite z-score [6]: 0.332 | composite z-score [7]: -0.283 | composite z-score [8]: 0.308 | composite z-score [9]: -0.192 | composite z-score [10]: 0.586 | composite z-score [11]: 0.958 | z-score [12]: -1.04 | composite z-score [13]: -0.355 | composite z-score [14]: 0.0367 | composite z-score [15]: -0.485 | composite z-score [16]: -0.096 | composite z-score [17]: -0.18 | composite z-score [18]: 0.393 | composite z-score [19]: 0.383 | composite z-score [20]: 0.161

C=C(CC1([C@@H](NP(=O)(c2ccccc2)c2ccccc2)[C@H]2C[C@@H]2CCCC)CC1)c1ccccc1
composite z-score [1]: 0.339 | composite z-score [2]: 0.786 | composite z-score [3]: 0.994 | z-score [4]: -2.51 (inactive) | composite z-score [5]: 0.0431 | composite z-score [6]: 0.014 | composite z-score [7]: 0.243 | composite z-score [8]: 0.438 | composite z-score [9]: 0.104 | composite z-score [10]: 0.705 | composite z-score [11]: 1.23 | z-score [12]: -0.776 | composite z-score [13]: -0.0117 | composite z-score [14]: 1.19 | composite z-score [15]: 1.15 | composite z-score [16]: 0.186 | composite z-score [17]: 0.257 | composite z-score [18]: 0.0585 | composite z-score [19]: 1.17 | composite z-score [20]: 0.598
